D2 ag-1 – agonists of human D2 dopamine receptor (beta-arrestin); P14416; DiscoveRx PathHunter D2 beta-arrestin, luminescence, 90 min; 100% = 57 uM dopamine signal; activation, % (no concentration beside the values); hit rate 0.084% among 360,000; in the data active = activation above about 40%; inconclusive = between about 15% and that limit
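Agonist mode: compounds alone added to overnight-plated D2 PathHunter cells for 90 min at 37 C, with 57 uM final dopamine (EC100) defining full response. Beta-arrestin recruitment detected by chemiluminescent reagent, read after 1 h at ambient temperature.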
D2 antag – D2 dopamine receptor (human) antagonism | P14416 | HEK293 TREx D2 cells, calcium flux, dopamine EC80 | hit rate 2% among 340,000 | inhibition, % at 10 µM; in the data active = inhibition above about 30%; inactive = below that, where a call was filed
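Calcium mobilization kinetics were recorded at 1 s intervals in tetracycline-induced HEK293 T-REx D2 cells, first for 180 s after compound addition and then 180 s after EC80 dopamine.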
D2 PAM-1 – potentiates the human D2 dopamine receptor allosterically; potentiation, % (test concentration not listed); P14416; DiscoveRx D2 beta-arrestin cells, luminescence, 90 min; 100% = 57 uM dopamine signal; AID 624464; hit rate 0.23% among 360,000; in the data active = potentiation above about 50%; inconclusive = mostly about 30% to 49%
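PathHunter D2 cells, attached overnight at 37 deg C, received compound in DMSO plus dopamine at EC20 (50 nM final) for 90 min at 37 deg C. Beta-arrestin recruitment was read as luminescence after 1 h with detection reagent at ambient temperature.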
D2 PAM-2 – positively modulates the human D2 dopamine receptor allosterically; potentiation, % at 10 µM; HEK293 T-REx D2, calcium flux, EC20 dopamine potentiation; hit rate 0.34% among 340,000; AID 485347;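 active = potentiation over 3 SD above the plate norm, cut at about 30% in these data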
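Primary screen. Calcium kinetics in induced HEK293 T-REx D2 cells: compound pre-addition 180 s, EC20 dopamine, 180 s more.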
D2 ag-2 – D2 dopamine receptor (human) agonism. HEK293 T-REx D2 cells, calcium flux agonist mode. hit rate 0.53% among 340,000. activation, % at 2 µM. P14416;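 active = activation over 3 SD above normal in the single-dose calcium agonist read, cut at about 30% in these data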
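Tetracycline-induced HEK293 Trex cells with D2 receptor force-coupled to calcium signaling, plated overnight at 30 C and loaded with no-wash calcium dye. Calcium flux read kinetically for 180 s after compound addition; responses flag agonists.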
D3 ag – D3 receptor agonism confirmed, beta-arrestin readout; Potency, µM (titrated, usually from 76.9 µM), usual class: activators; DiscoveRx D3 beta-arrestin cells, luminescence, 90 min; AID 720506; hit rate 4% among 2,300; shares compounds with D2 ag-2; also: nearly all actives have a fitted effect of over 70% in size
Target sequence (P35462 whole entry, looked up): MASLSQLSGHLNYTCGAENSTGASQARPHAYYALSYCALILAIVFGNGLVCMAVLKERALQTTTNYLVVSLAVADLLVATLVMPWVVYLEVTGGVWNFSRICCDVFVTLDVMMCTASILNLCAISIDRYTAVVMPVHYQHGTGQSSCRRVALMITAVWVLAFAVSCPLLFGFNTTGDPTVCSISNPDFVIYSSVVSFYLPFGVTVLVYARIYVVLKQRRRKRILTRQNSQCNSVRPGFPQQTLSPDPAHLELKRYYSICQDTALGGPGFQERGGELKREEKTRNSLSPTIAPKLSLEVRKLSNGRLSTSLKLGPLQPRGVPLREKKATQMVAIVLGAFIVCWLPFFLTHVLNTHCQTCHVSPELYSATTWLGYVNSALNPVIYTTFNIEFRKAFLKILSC
D2 ag-3 – activates human D2 dopamine receptor in D3 counterscreen; shares compounds with D2 ag-2; DiscoveRx PathHunter D2 beta-arrestin, luminescence, 90 min; response scale: percent relative to full dopamine signal; Potency, µM (series often up to 76.9 µM), usual class: activators; hit rate 5.9% among 2,300; also: nearly all actives have a fitted effect of over 70% in size
Each line names hits and unclear results; the compound was inactive in the other large screens (follow-up assays come after a bar, where shown). Compounds with a hit are over-represented: about 2.4% of the library has one in this group of screens. Unless noted, calls follow the shape of the dose curve; as a rule, active = well fitted activation curve with a large enough effect; inconclusive = small, poorly fitted or top-dose-only effect; inactive = flat fitted curve, though single readings scatter.

O=C(Nc1ccc(Cl)cc1C(=O)c1ccccc1)c1ccccc1Br	none (no result: D2 ag-1, D2 antag, D2 PAM-1)
COc1cc2c3c(c1OC)-c1cc(O)ccc1CC3NCC2 (stereo not given)	none | D3 ag inactive | D2 ag-3 inactive
Cc1ccc(-n2c(/C=C/c3cc(Br)cs3)nc3ccccc3c2=O)cc1C	none (no result: D2 ag-1, D2 antag, D2 PAM-1)
O=c1c2ccccc2nc(/C=C\c2ccccc2F)n1-c1ccc(O)cc1	none (no result: D2 ag-1, D2 antag, D2 PAM-1)
CCCSc1nc2ccccc2c(=O)n1-c1ccccc1OC	none (no result: D2 ag-1, D2 antag, D2 PAM-1)
O=[N+]([O-])c1cccc(O)c1	D2 antag 36 | D3 ag inactive | D2 ag-3 inactive
O=C(Nc1ccc(F)c([N+](=O)[O-])c1)c1cccn(Cc2ccccc2)c1=O	none (no result: D2 ag-1, D2 antag, D2 PAM-1)
Cc1cccc(OCC(=O)N2CCN(CCc3ccccn3)CC2)c1	none (no result: D2 ag-1, D2 antag, D2 PAM-1)
NCCc1ccc(O)cc1	D2 antag 47, D2 ag-2 51 | D3 ag inconclusive | D2 ag-3 inactive
O=C(Nc1cc(C(F)(F)F)cc(C(F)(F)F)c1)c1cccn(Cc2ccccc2Cl)c1=O	none (no result: D2 ag-1, D2 antag, D2 PAM-1)
CC(C)(C)c1cc(C=C(C#N)C#N)cc(C(C)(C)C)c1O	none | D3 ag inconclusive | D2 ag-3 inactive
CCOc1ccc(CN(CCc2ccc3c(c2)OCO3)Cc2cccc(Br)c2)cc1	none (no result: D2 ag-1, D2 antag, D2 PAM-1, D2 ag-2)
NCCc1c[nH]c2ccc(C(N)=O)cc12	none
Fc1ccc(CNCCc2c[nH]c3ccccc23)cc1	none
CCSc1nnc(NC(=O)c2cccn(Cc3ccc(Cl)cc3)c2=O)s1	none (no result: D2 ag-1, D2 antag, D2 PAM-1)
CCCOC(=O)c1ccccc1C(=O)OCCC	none | D3 ag inactive | D2 ag-3 inactive
Nc1ccc(N2CCN(Cc3ccccc3Cl)CC2)c(Cl)c1	none
CCCCCc1nc2c(c(=O)c3ccccc3n2C)c(=O)n1C1CCCCCC1	D2 antag 46, D2 ag-2 36 | D3 ag inactive | D2 ag-3 inactive
OC(CNCCc1c[nH]c2ccccc12)c1ccccc1 (stereo not given)	D2 antag 54 | D3 ag inactive | D2 ag-3 inactive
CC(C)C[C@H]1C(=O)N2CCCC2[C@]2(O)O[C@](NC(=O)[C@@H]3C=C4c5cccc6[nH]cc(c56)CC4N(C)C3)(C(C)C)C(=O)N12 (stereo not given in full)	D2 ag-1 122, D2 antag 78, D2 PAM-1 54, D2 ag-2 73 | D3 ag inconclusive | D2 ag-3 0.28µM
O=C(CCN1C(=O)COc2ccccc21)N1CCC2(CC1)OCCO2	D2 ag-2 56 | D3 ag inactive | D2 ag-3 inactive
c1ccc(-c2cc(-c3ccccc3)[n+](-c3ccccc3)c(-c3ccccc3)c2)cc1	none (no result: D2 antag, D2 PAM-2, D2 ag-2)
CC(C)CC(C)N (stereo not given)	none | D3 ag inactive | D2 ag-3 inactive
CC(C)C[C@H]1C(=O)N2CCC[C@H]2[C@]2(O)O[C@](NC(=O)[C@@H]3C=C4c5cccc6[nH]c(Br)c(c56)CC4N(C)C3)(C(C)C)C(=O)N12 (stereo not given in full)	D2 ag-1 55, D2 antag 94, D2 PAM-1 inconclusive, D2 ag-2 80 | D3 ag inconclusive | D2 ag-3 0.28µM
O=c1[nH]c2ccccc2n1C1CCN(C(c2ccccc2OC(F)(F)F)c2nnnn2-c2ccc3c(c2)OCCO3)CC1 (stereo not given)	D2 PAM-1 61.2 (no result: D2 antag, D2 PAM-2, D2 ag-2)
COc1cccc(-n2c(/C=C/c3ccccc3O)nc3ccccc3c2=O)c1	none (no result: D2 ag-1, D2 antag, D2 PAM-1, D2 PAM-2)
N#Cc1cccc(NC(=O)c2sc3nc4c(cc3c2N)N2CCC4CC2)c1	none (no result: D2 ag-1, D2 antag, D2 PAM-1)
Nc1c(C(=O)Nc2ccc(Br)cc2F)sc2nc3c(cc12)N1CCC3CC1	none (no result: D2 ag-1, D2 antag, D2 PAM-1)
Cc1cccc(-n2c(/C=C\c3cccc(Br)c3)nc3ccccc3c2=O)c1	none (no result: D2 ag-1, D2 antag, D2 PAM-1)
COc1cc(OC)cc(C(=O)Nc2ccc(Cl)cc2C(=O)c2ccccc2Cl)c1	none (no result: D2 ag-1, D2 antag, D2 PAM-1)
COc1cccc(/C=C/c2nc3ccccc3c(=O)n2-c2ccc(Cl)cc2)c1OC	none (no result: D2 ag-1, D2 antag, D2 PAM-1)
CCOc1ccc(CN2CCN(C(=O)Cc3ccccc3)CC2)cc1	none
CCN(CC)CCCC(C)N=C(c1ccccc1)c1c(O)n(C)c(=O)n(C)c1=O (stereo not given)	D2 antag 69, D2 ag-2 38 | D3 ag inactive | D2 ag-3 inactive
COC(=O)C1=C(c2ccc(OC(F)(F)F)cc2)C[C@@H]2CC[C@H]1N2C(=O)NCC1CC1	none
N#Cc1cc2c(nc1SCC(=O)Nc1ccc(Cl)c(C(F)(F)F)c1)C1CCN2CC1	none (no result: D2 ag-1, D2 antag, D2 PAM-1)
CC(CCc1ccccc1)NC(C)C(O)c1ccc(O)cc1 (stereo not given)	D2 antag 64, D2 ag-2 71 | D3 ag inactive | D2 ag-3 inactive
O=C1NC(=S)N(c2ccc(Br)cc2)C(=O)/C1=C/N1CCN(C(=O)c2ccco2)CC1	none | D3 ag inactive | D2 ag-3 inactive
COC(=O)C1=C(c2ccc(OC(F)(F)F)cc2)C[C@@H]2CC[C@H]1N2C(=O)NC1CC1	none | D3 ag inactive | D2 ag-3 inactive
Cc1ccc(C)c(-n2c(C)nc3ccccc3c2=O)c1	none
COC(=O)C1=C(c2ccc(-c3ccccc3)c(F)c2)C[C@@H]2CC[C@H]1N2C(=O)NCCOc1ccccc1Cl	none | D3 ag inactive | D2 ag-3 inactive
CCn1c(CN2CCN(C)CC2)nc2ccccc21	none (no result: D2 ag-1, D2 antag, D2 PAM-1, D2 PAM-2)
CCOC(=O)c1ccccc1C(=O)OCC	none (no result: D2 antag, D2 PAM-2, D2 ag-2)
O=C(COc1ccccc1Cl)N1CCN(CCc2ccncc2)CC1	none (no result: D2 ag-1, D2 antag, D2 PAM-1)
CCN(CC)P(=O)(/C=C(\Cl)c1ccccc1)/C=C(\Cl)c1ccccc1	none | D3 ag inactive | D2 ag-3 inactive
Clc1ccccc1CN1CCN(c2ccccc2)CC1	D2 ag-1 inconclusive, D2 antag 68, D2 ag-2 68 | D3 ag inactive | D2 ag-3 inconclusive
O=[N+]([O-])c1cccc(CCl)c1	none
O=c1[nH]c2ccccc2c(=O)n1-c1ccc(Cl)c(Cl)c1	none (no result: D2 ag-1, D2 antag, D2 PAM-1)
Clc1ccccc1CN1CCN(c2cccc3[nH]ccc23)CC1	none (no result: D2 antag, D2 PAM-2, D2 ag-2) | D3 ag inactive | D2 ag-3 inactive
